The values that follow come from PubChem BioAssay.

The source made the active and inactive calls.

In experiment [1] the test system is Plasmodium falciparum Sir2 (PF13_0152, Sir2A). The experiment can be described thus: Plasmodium falciparum Sir2A binding compounds – biochemical, small-molecule microarray, 635 nm fluorescence, primary screen (AID 1098).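 Also: score merges spot fluorescence intensity with its signal-to-noise ratio.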 The note with it: fluorescence 635 nm, higher = more signal.
Experiment [2] in a line: probe aDKK1 binding to arrayed compounds – biochemical, biotinylated probe, 635/667 nm fluorescence, primary screen (AID 1099).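 Also: score merges 667nm spot fluorescence with signal to noise across triplicate slides; reference of the scale not given here.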 The note with it: small-molecule microarray, higher = more signal.
Experiment [3] is described as follows: probe aCHRDL2 binding to arrayed compounds – biochemical, biotinylated probe, 635/667 nm fluorescence, primary screen (AID 1100). The conditions noted are these: small-molecule microarray, higher = more signal.
Experiment [4] in a line: change in splice reporter luminescence, either direction, cell-based, HEK293, spliceosome inhibition project, primary screen (AID 1101).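 Also: HEK293 cells carrying a splicing-competent luciferase reporter gene; test concentration not given here.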 The conditions noted are these: HEK293 splicing luciferase reporter, 24 h, higher = more signal, called active from +8 up or from −8 down. On the technique in general: Reporter assays use an easily measured gene product as a stand-in for the process of interest.

Experiment [5] has as its target Fibroblast growth factor 10 (Homo sapiens) (UniProt O15520). The experiment can be described thus: compounds binding fibroblast growth factor 10 – biochemical, small-molecule microarray, 635 nm fluorescence, primary screen (AID 1102). The note with it: FGF10 binding, fluorescence 635 nm, higher = more signal.
Experiment [6] relates to glycogen synthase kinase-3 (GSK3A per assay name; protocol says GSK3B). The experiment can be described thus: compounds binding glycogen synthase kinase-3 – biochemical, small-molecule microarray, 635 nm fluorescence, GSK3A, primary screen (AID 1103). Also: the record names both GSK3A and GSK3B. The note with it: fluorescence 635 nm, higher = more signal.
In experiment [7] the target is Epidermal growth factor receptor (Homo sapiens) (UniProt P00533). The experiment can be described thus: compounds binding epidermal growth factor receptor – biochemical, small-molecule microarray, 635 nm fluorescence, primary screen (AID 1104).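 Also: score merges 667 nm emission intensity with spot signal to noise over triplicate slides.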 The conditions noted are these: EGFR binding, higher = more signal.
Epidermal growth factor receptor (Homo sapiens), sequence (P00533 whole entry, looked up): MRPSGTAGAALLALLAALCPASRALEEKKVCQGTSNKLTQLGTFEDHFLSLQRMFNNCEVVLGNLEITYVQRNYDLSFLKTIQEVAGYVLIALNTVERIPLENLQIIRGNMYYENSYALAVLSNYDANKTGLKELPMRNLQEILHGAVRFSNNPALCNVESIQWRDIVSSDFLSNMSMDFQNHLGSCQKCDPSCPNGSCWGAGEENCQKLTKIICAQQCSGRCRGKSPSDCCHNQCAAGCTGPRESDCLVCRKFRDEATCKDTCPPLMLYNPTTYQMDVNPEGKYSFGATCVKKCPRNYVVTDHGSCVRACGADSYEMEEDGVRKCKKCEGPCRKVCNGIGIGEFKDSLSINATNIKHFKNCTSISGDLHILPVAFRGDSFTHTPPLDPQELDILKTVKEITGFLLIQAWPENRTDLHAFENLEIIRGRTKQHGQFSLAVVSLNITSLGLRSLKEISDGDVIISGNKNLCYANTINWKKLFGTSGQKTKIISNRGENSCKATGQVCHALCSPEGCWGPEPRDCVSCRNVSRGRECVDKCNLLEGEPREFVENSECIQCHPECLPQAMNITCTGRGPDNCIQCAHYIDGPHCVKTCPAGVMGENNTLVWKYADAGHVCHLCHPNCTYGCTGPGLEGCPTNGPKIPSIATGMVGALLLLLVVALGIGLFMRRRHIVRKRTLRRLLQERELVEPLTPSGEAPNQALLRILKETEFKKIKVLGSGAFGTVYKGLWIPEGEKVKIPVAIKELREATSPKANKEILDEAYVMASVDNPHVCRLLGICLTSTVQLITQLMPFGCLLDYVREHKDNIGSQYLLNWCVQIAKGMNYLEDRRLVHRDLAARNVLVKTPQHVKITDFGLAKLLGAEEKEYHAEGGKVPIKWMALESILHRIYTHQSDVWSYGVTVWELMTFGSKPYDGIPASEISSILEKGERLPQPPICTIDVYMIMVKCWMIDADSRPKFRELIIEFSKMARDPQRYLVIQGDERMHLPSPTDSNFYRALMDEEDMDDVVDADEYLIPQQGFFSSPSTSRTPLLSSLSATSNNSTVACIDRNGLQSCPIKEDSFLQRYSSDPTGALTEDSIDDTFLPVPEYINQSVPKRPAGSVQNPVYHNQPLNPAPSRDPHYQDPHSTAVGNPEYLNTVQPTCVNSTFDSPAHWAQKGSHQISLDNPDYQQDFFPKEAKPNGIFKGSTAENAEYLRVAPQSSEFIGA
Experiment [8] has as its target Follistatin-related protein 3 (Homo sapiens) (UniProt O95633). The experiment in a line: compounds binding follistatin-related protein 3 – biochemical, small-molecule microarray, 635 nm fluorescence, primary screen (AID 1105).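 Also: score merges emission near 667 nm and signal to noise per printed spot across three slides.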 The note with it: FSTL3 binding, higher = more signal.
In experiment [9] the target is Dickkopf-related protein 1 (Homo sapiens) (UniProt O94907). The experiment in a line: small molecules binding DKK1 protein – biochemical, small-molecule microarray, 635 nm fluorescence scan, primary screen (AID 1106).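 Also: score merges emission near 667 nm with signal to noise over three replicate slides.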 The note with it: higher = more signal.
Dickkopf-related protein 1 (Homo sapiens), sequence (O94907 whole entry, looked up): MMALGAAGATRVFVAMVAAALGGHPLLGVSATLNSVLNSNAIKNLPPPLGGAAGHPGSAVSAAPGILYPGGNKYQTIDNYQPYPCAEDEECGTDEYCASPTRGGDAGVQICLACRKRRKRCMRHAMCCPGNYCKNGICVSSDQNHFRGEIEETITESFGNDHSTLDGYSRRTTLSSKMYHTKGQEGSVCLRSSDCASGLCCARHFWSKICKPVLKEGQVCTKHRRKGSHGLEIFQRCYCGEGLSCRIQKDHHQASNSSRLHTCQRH
Experiment [10] deals with Inhibin beta A chain (activin A). The experiment can be described thus: small molecules binding activin A – biochemical, small-molecule microarray, 635 nm fluorescence scan, primary screen (AID 1107).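 Also: mouse activin A protein probed at 4.33 µg/mL on printed slides; score merges bound-protein fluorescence near 667 nm with spot signal-to-noise.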 The note with it: INHBA, higher = more signal.

Follistatin-related protein 3 (Homo sapiens), sequence (O95633 whole entry, looked up): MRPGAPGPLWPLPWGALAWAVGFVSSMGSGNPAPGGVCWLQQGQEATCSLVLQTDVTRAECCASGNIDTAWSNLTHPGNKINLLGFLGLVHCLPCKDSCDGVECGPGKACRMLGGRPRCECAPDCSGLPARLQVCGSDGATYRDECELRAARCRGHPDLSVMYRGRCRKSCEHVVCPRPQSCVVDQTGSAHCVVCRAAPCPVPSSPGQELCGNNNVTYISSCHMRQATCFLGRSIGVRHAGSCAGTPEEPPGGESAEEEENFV
Fibroblast growth factor 10 (Homo sapiens), sequence (O15520 whole entry, looked up): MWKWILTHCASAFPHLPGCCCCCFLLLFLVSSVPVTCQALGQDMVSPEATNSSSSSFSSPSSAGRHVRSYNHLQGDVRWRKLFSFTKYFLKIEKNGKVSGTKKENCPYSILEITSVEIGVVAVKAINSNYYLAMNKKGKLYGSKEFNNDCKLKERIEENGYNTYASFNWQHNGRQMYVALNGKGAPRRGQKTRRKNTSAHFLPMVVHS

Consider `COCCCNC(=O)[C@@]1(Cc2ccccc2I)c2ccccc2C(=O)N(Cc2ccccc2C(F)(F)F)[C@H]1c1ccc(CO)cc1`, for which the composite z-score in experiment [1] is 0.228; in experiment [2] it was 0.201; in experiment [3] it was 0.883; in [5] it was 0.0125; in experiment [6], -0.559; in experiment [7] it was -1.71. Moreover, the composite z-score in experiment [8] is -0.961; in experiment [9], -1.68; in experiment [10], -0.601. The z-score in [4] was 0.544 (inactive).
On to `CCCCC(=C=CC[C@@H](O)c1ccccc1OCCO)C[C@@H](O)c1ccccn1`, for which the composite z-score in [1] was 1.55; in [2], -0.124; in experiment [3], -0.167; in [5], 0.473; in [6], -0.644; in experiment [7], 0.125. In addition, the composite z-score in experiment [8] was determined as 0.143; in [9], 0.141; in experiment [10], 0.624. Moreover, the z-score in experiment [4] was -0.0777 (inactive).
Turning to `COc1ccc(CCNC(=O)[C@@]2(C)c3ccccc3C(=O)N(Cc3ccc(OC(F)(F)F)cc3)[C@H]2c2ccc(CO)cc2)cc1`, the composite z-score in experiment [1] was 0.738; in [2] it was 0.781; in experiment [3], -0.325; in experiment [5], 1.19; in experiment [6], 1.3; in experiment [7] it was 0.743. Further, the values for the composite z-score in experiment [8], in [9] and in experiment [10] were 0.286, 1 and -0.307, respectively. In [4], the z-score is -0.383 (inactive).
For the compound `CCCCC(=C=CC[C@H](O)c1cccc(OCCO)c1)C[C@H](O)c1cc(Cl)cc(Cl)c1O`, the composite z-score was 1.28 in experiment [1]; -0.152 in [2]; -0.214 in experiment [3]; 1.27 in [5]; 0.25 in experiment [6]; -0.443 in experiment [7]. Also, the composite z-score stood at 0.544 in experiment [8], 0.0244 in experiment [9] and 0.295 in experiment [10]. Also, the z-score in [4] is -0.109 (inactive).
`C=CC[C@]1(C(=O)NCCN2CCOCC2)N=C(c2ccc(OCCCO)cc2)O[C@H]1c1ccccc1`: the composite z-score in [1] was 1.52; in experiment [2], -0.0845; in experiment [3], 0.942; in [5] it was 0.3; in experiment [6], 0.866; in [7], -0.0911. For the same compound, the composite z-score in experiment [8] was 0.281; in [9] it was 0.418; in experiment [10] it was 0.772. Further, in [4], the z-score was -0.4 (inactive).
Take `COc1ccc(CCNC(=O)[C@@]2(c3ccc([N+](=O)[O-])cc3)CC(=O)N(C3CCCCC3)[C@@H]2c2ccc(CO)cc2I)cc1`: the composite z-score in [1] was 0.401; in experiment [2] it was -0.0644; in experiment [3] it was -0.0582; in experiment [5], 0.823; in experiment [6], 0.56; in [7] it was 0.19. Further, the results for the composite z-score in [8], in [9] and in experiment [10] were 0.241, 0.608 and 0.44, respectively. Further, the z-score in experiment [4] is 0.845 (inactive).
As to `C[N+](C)(C)CCCC[C@@H]1NC(=O)[C@H]2C[C@@H](C(=O)NCCCCCN)[C@@H](c3ccc(O)cc3)N2C1=O`, the composite z-score turned out to be 0.977 in experiment [1]; 0.876 in [2]; 0.863 in [3]; 1.53 in experiment [5]; 1.34 in experiment [6]; 0.243 in [7]. The composite z-score in experiment [8] turned out to be 0.58; in [9], 0.89; in [10], 0.617. In addition, in experiment [4], the z-score is 0.127 (inactive).
As for `CC(C)C[C@@H]1NC(=O)[C@@H]2C[C@H](C(=O)NCCCCCNC(=O)CS)[C@H](c3ccc(O)cc3)N2C1=O`, the composite z-score in [1] is 1.67; in [2] it was -0.1; in experiment [3], -0.03; in experiment [5], -0.113; in experiment [6] it was -0.0192; in [7] it was 0.135. Also, the values for the composite z-score in experiment [8], in [9] and in experiment [10] were 0.286, 0.353 and -0.111, respectively. The z-score in experiment [4] is -3.37 (inactive).
Take `COc1ccc([Si](C)(C)[C@H]2[C@H](CC(=O)N(CCO)Cc3ccccc3)O[C@@]3(C(=O)N(c4ccccc4)c4ccccc43)[C@@H]2C)cc1`: the composite z-score is 0.717 in experiment [1]; -0.202 in [2]; -0.0698 in [3]; 0.889 in experiment [5]; 0.289 in experiment [6]; 0.686 in experiment [7]. In addition, the figures for the composite z-score in experiment [8], in [9] and in experiment [10] were 1.09, 0.415 and 0.841, respectively. For the same compound, the z-score in experiment [4] was -1.5 (inactive).
Consider `O=C1C[C@@](C(=O)NCC(F)(F)F)(c2ccc([N+](=O)[O-])cc2)[C@@H](c2ccc(CO)cc2I)N1CC12CC3CC(CC(C3)C1)C2`, for which the composite z-score in experiment [1] was 1.5; in experiment [2], -0.113; in experiment [3], 0.0558; in experiment [5] it was 0.343; in [6], 0.785; in experiment [7] it was 0.237. For the same compound, the composite z-score was 0.406 in experiment [8], -0.0464 in experiment [9] and 0.227 in experiment [10]. For the same compound, the z-score in experiment [4] is -1.85 (inactive).
